The whole screen tested about 5,500 compounds, of which about 2,000 (36%) were called active. Not shown: some 18% with an inconclusive outcome. Some of the results follow. Values without a mark were called inactive. Rule as the data show it: active = normalized growth mostly below about 0.91 (no sharp cut-off); inconclusive = no clear call, values can overlap the other calls; inactive = mostly above about 0.92.
Assay: chemical genetic growth profiling, strain panel (AID 1159580);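 also: tested at 20 µM; growth read once vehicle control cultures reached saturation at 30 °C; 1 = growth at the plate median or of vehicle wells; lower values mean less growth of the strain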
Settings: growth OD

Compound: N#Cc1c(N)oc(-c2ccco2)c1-c1ccco1
- normalized growth (S. cerevisiae deletion strains, locus YAL013W, strain DEP1, hits give low values): 0.893 (active)
- normalized growth (S. cerevisiae deletion strains, locus YBR229C, strain ROT2, hits give low values): 0.975
- normalized growth (S. cerevisiae deletion strains, locus YDL101C, strain DUN1, hits give low values): 0.968
- normalized growth (S. cerevisiae deletion strains, locus YDL134C, strain PPH21, hits give low values): 0.947
- normalized growth (S. cerevisiae deletion strains, locus YDR150W, strain NUM1, hits give low values): 0.937
- normalized growth (S. cerevisiae deletion strains, locus YEL061C, strain CIN8, hits give low values): 0.947
- normalized growth (S. cerevisiae deletion strains, locus YGR078C, strain PAC10, hits give low values): 0.948
- normalized growth (S. cerevisiae deletion strains, locus YGR229C, strain SMI1, hits give low values): 0.994
- normalized growth (S. cerevisiae deletion strains, locus YHR030C, strain SLT2, hits give low values): 0.415 (active)
- normalized growth (S. cerevisiae deletion strains, locus YHR087W, strain rtc3, hits give low values): 0.97
- normalized growth (S. cerevisiae deletion strains, locus YJR043C, strain POL32, hits give low values): 0.943
- normalized growth (S. cerevisiae deletion strains, locus YJR075W, strain HOC1, hits give low values): 0.949
- normalized growth (S. cerevisiae deletion strains, locus YKL190W, strain CNB1, hits give low values): 0.992
- normalized growth (S. cerevisiae deletion strains, locus YLR039C, strain RIC1, hits give low values): 0.981
- normalized growth (S. cerevisiae deletion strains, locus YLR058C, strain SHM2 (second series), hits give low values): 0.961
- normalized growth (S. cerevisiae deletion strains, locus YLR085C, strain ARP6, hits give low values): 0.626 (active)
- normalized growth (S. cerevisiae deletion strains, locus YLR262C, strain YPT6, hits give low values): 0.999
- normalized growth (S. cerevisiae deletion strains, locus YML094W, strain GIM5, hits give low values): 0.875
- normalized growth (S. cerevisiae deletion strains, locus YMR219W, strain ESC1, hits give low values): 0.969
- normalized growth (S. cerevisiae deletion strains, locus YMR263W, strain SAP30, hits give low values): 0.917
- normalized growth (S. cerevisiae deletion strains, locus YNL153C, strain GIM3, hits give low values): 0.987
- normalized growth (S. cerevisiae deletion strains, locus YNL298W, strain CLA4 (second series), hits give low values): 0.888
- normalized growth (S. cerevisiae deletion strains, locus YNL322C, strain KRE1, hits give low values): 0.962
- normalized growth (S. cerevisiae deletion strains, locus YNR030W, strain Alg12, hits give low values): 0.903
- normalized growth (S. cerevisiae deletion strains, locus YOL006C, strain TOP1, hits give low values): 0.913
- normalized growth (S. cerevisiae deletion strains, locus YPL055C, strain LGE1, hits give low values): 0.789 (active)
- normalized growth (S. cerevisiae deletion strains, locus YPL241C, strain CIN2, hits give low values): 0.873
- normalized growth (S. cerevisiae deletion strains, locus YPR135W, strain CTF4, hits give low values): 0.694
- normalized growth (S. cerevisiae strains, strain wild type, hits give low values): 0.984

Reference: PubChem BioAssay AID1159580 (chemical genetic matrix, 2015)
